# Assay results as given in PubChem BioAssay AID686978 (National Center for Advancing Translational Sciences (NCATS), 2013).
# About 64,000 (15%) of roughly 420,000 compounds were called active. Another 27% or so got no clear call; they are omitted. Calls come from the whole dose curve; as a rule, active = well fitted inhibition curve with a large enough effect; inconclusive = small, poorly fitted or top-dose-only effect; inactive = flat fitted curve, though single readings scatter. A selection follows. Entries that show only a call come without a potency.
# Assay: qHTS for Inhibitors of human tyrosyl-DNA phosphodiesterase 1 (TDP1): qHTS in cells in absence of CPT; note: nearly all actives have a fitted effect of over 55% in size
# Conditions: DT40 Tdp1-/- hTDP1 cells, no CPT, ATP luminescence, 48 h; activity change, negative = growth inhibition: at 46.2 µM (top of the series)
# Outline: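 Camptothecin absent (DMSO only). Human TDP1-complemented DT40 knockout cells, 400 cells/well, 37 °C for minimum 48 hr; ATP measured via CellTiter-Glo, 30 min dark incubation, luminescence.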
# Potency is the fitted concentration of half-maximal effect.
row,Compound,Potency
1,Clc1cc(-c2ccc(/C=N/n3cnnc3)o2)ccc1Br,inactive
2,CCNc1c(NS(=O)(=O)c2ccc(C3CCCCC3)cc2)c(=O)oc2ccccc12,16.4 µM (active)
3,OCC1(CCc2ccccc2)CCN(Cc2ccc3nsnc3c2)CC1,inactive
4,COc1cccc(/C=N\Nc2nncc(-c3ccccc3)n2)c1,inactive
5,O=C(NC(=S)Nc1ccc(S(=O)(=O)N2CCOCC2)cc1)c1ccccc1[N+](=O)[O-],inactive
6,CCCC[C@@H]1CN=C(N)N1CCCC,7.31 µM (active)
7,Nc1nc(SCCOc2ccccc2)n[nH]1,inactive
8,CC(=O)Nc1cc(C(=O)N2CCc3c(Cl)cccc3C2)cc2ncn(CCc3ccccn3)c12,inactive
9,CCCCN1C(N)=NC[C@@H]1Cc1ccccc1,14.6 µM (active)
10,S=c1[nH]nc(NCCc2ccccc2)s1,inactive
11,CC1CCCCN1CCCNC(=O)Cn1ncc2c([nH]c3ccccc32)c1=O (stereo not given),inactive
12,Cc1ccc(SCCC(=O)Nc2cc(C)on2)cc1,inactive
13,CCn1nnc(NC(=O)c2c(OC)cccc2OC)n1,inactive
14,CNc1nc(Nc2ccc(C)c(Cl)c2)nc(N)c1[N+](=O)[O-],6.51 µM (active)
15,Cc1ccc(Cl)cc1N1CCN(C(=O)c2cn(C)c3ccc(S(=O)(=O)N(C)C4CCCCC4)cc3c2=O)CC1,inactive
16,O=c1cc(N2CCN(Cc3ccccc3)CC2)c(-c2ccccc2)n[nH]1,inactive
17,CSc1cc(C)[nH]c(=O)n1,inactive
18,O=C(NC(Cc1ccccc1)C(=O)O)/C(=C\c1ccccc1)NC(=O)c1ccco1 (stereo not given),inactive
19,Cc1nc(N2CCOCC2)c2c(C)c(C(=O)Nc3ccc(C(F)(F)F)cc3)sc2n1,18.4 µM (active)
20,COc1cc(N2C(=O)c3ccccc3C2=O)c(Cl)cc1C(=O)OCC(=O)N1CCOCC1,inactive
21,CCOCCCNc1nc(-c2ccccc2)nc2ccccc12,14.6 µM (active)
22,CCOC(=O)c1ccc(S(=O)(=O)N(CCO)Cc2cc3cc(OC)c(OC)cc3[nH]c2=O)cc1,inactive
23,COc1nc(N(C)C)nc(N2CC(=O)N(CCNS(=O)(=O)c3ccc(C)cc3)C2=N)n1,inactive
24,CCCS(=O)(=O)N1CCC(C(=O)NCCCN(C)Cc2ccccc2)CC1,inactive
25,COc1ccc(N2CCN(Cc3nc4c(c(=O)[nH]c(=O)n4C)n3Cc3ccc(Cl)cc3)CC2)cc1,inactive
26,O=C(NCCc1c[nH]c2ccc(Cl)cc12)c1ccc([N+](=O)[O-])cc1,inactive
27,Cn1c2c(c(=O)n(C)c1=O)C(c1ccc(O)cc1)Nc1ccccc1O2 (stereo not given),inactive

row,Compound,Potency
1,Fc1ccccc1CNC(=S)Nc1ccc(Cl)cc1,20.6 µM (active)
2,CCCNC(=O)N1CCC(c2ccc3c(c2)OCO3)CC1,inactive
3,CC(C)c1ccc(NC(=O)Cn2ncc3ccccc32)cc1,inactive
4,CCOc1cccc(NC(=O)c2ccc(F)c(S(=O)(=O)N(CC)c3cccc(C)c3)c2)c1,25.9 µM (active)
5,COc1ccccc1CNC(=O)c1ccc(N(C)S(=O)(=O)c2ccc(C)cc2)cc1,inactive
6,O=C(COC(=O)c1ccc(Br)o1)NC12CC3CC(CC(C3)C1)C2,inactive
7,CCOC(=O)C1(Cc2cccc(OC)c2)CCN(C(C)COC)CC1 (stereo not given),inactive
8,O=C(Nc1ccc(N2CCN(C(=O)c3cccs3)CC2)cc1)c1cccnc1Cl,inactive
9,CC(=O)NN1C(=O)c2ccccc2NC1c1ccccc1 (stereo not given),inactive
10,S=C1Nc2cc(Cl)ccc2Sc2ccccc21,inactive
11,CC(C)c1ccc(C(=O)OC2CCOC2=O)cc1 (stereo not given),inactive
12,O=C(NNc1ccccc1Cl)C(O)(c1cccc(C(F)(F)F)c1)c1cccc(C(F)(F)F)c1,16.4 µM (active)
13,COC(=O)c1[nH]c2ccc(Br)cc2c1NC(=O)Oc1ccccc1,inactive
14,O=c1cc(O)nc(SCc2ccccc2Cl)[nH]1,inactive
15,COc1cc(OC)c(NC(=O)c2cc(S(=O)(=O)N3CCCC3)cn2C)cc1Cl,inactive
16,CC(C)c1ccc(NC(=S)NC2CC3C=CC2C3)cc1 (stereo not given),29.1 µM (active)
17,O=C(Cc1cccc2ccccc12)NCCC1=CCCCC1,29.1 µM (active)
18,COc1ccccc1N1CCN(S(=O)(=O)c2ccc(Cl)cc2)CC1,inactive
19,Cc1cccc(NS(=O)(=O)c2ccc(-c3cnc(C4CC4)o3)cc2)c1,0.58 µM (active)
20,COc1ccccc1C(=O)NNC(=O)CCN1C(=O)/C(=C\c2ccccc2)SC1=S,inactive
21,CCOC(=O)C1CCN(Cc2nnc(-c3cccc(Br)c3)o2)CC1,inactive
22,CC(=O)Nc1ccc(NC(=O)COc2ccc(-c3ccccc3)cc2)cc1,inactive
23,CNc1ccc([N+](=O)[O-])cc1C(=O)O,inactive
24,Cc1ccc(Cn2c(C)c3cnn(CC(=O)NCCN4CCOCC4)c(=O)c3c2C)cc1,inactive
25,O=C(CN1C(=O)CCC1=O)Nc1ccc(S(=O)(=O)N2CCOCC2)cc1,inactive
26,COc1ccc(/C=N/NC(=O)c2ccc(Cl)cc2)cc1COC(C)=O,inactive
27,O=C(c1cn2ccccc2n1)N1CCc2c([nH]c3ccccc23)C1c1ccccn1 (stereo not given),inactive

row,Compound,Potency
1,COCCn1c(=O)c(-c2cc(F)cc(F)c2)nc2cnc(N3CCNCC3)nc21,23.1 µM (active)
2,O=S(=O)(c1ccc(Br)cc1)c1nc(-c2ccccc2)oc1NCc1cccnc1,inactive
3,COc1cc(C(=O)Nn2c(O)c(C3=c4ccccc4=NC3=O)sc2=S)ccc1O,inactive
4,Cc1c(C)n(Cc2ccc(Cl)cc2)c2ccc(C(=O)N3CCN(c4ccccc4F)CC3)cc12,23.1 µM (active)
5,CSCC[C@H](NC(=O)NCCc1ccc(F)cc1)C(=O)O,inactive
6,COc1ccc(NC(=O)CN(C)C(=O)c2n[nH]c3ccccc23)cc1,inactive
7,COC(=O)Nc1ccc(S(=O)(=O)N(C)CC(F)(F)C(F)F)cc1,inactive
8,Cc1nc2ccc(NC(=O)C3CCCCC3)cc2s1,inactive
9,Cc1ccc(-c2nc3ccc(Cl)cn3c2Cc2ccccc2)cc1,20.6 µM (active)
10,CC1Cn2c(nnc2-c2cccs2)S1 (stereo not given),inactive
11,C=CCOc1c2ccc(C(=O)N(CC)c3ccc(OC)cc3)cc2nn1C,inactive
12,COc1cccc(-c2nnc(NC(=O)c3ccc(S(=O)(=O)N(CC(C)C)CC(C)C)cc3)o2)c1,4.61 µM (active)
13,Cc1cc(F)ccc1N1CCC(N2CCN(C)C(CCO)C2)CC1 (stereo not given),inactive
14,O=C(O)Cc1ccc(-c2ccccc2)cc1,inactive
15,CSc1nnc(CNC(=O)c2ccccc2)n1-c1ccc(F)cc1,inactive
16,CCN(CC)CC(=O)c1c[nH]c2ccc(OC)cc12,inactive
17,C[C@H](NC(=O)OC(C)(C)C)c1nnc(SCC(N)=O)o1,inactive
18,CCOc1cccc(C(=O)Nc2nnc(S(=O)(=O)N(C)c3ccc(C)cc3)s2)c1,23.1 µM (active)
19,O=C1NC(c2ccccc2)=NC1(Nc1ccccn1)C(F)(F)F (stereo not given),inactive
20,Cc1cc(Nc2cccc(C(F)(F)F)c2)nc2ccc(NC(=O)c3ccc(=O)[nH]c3)cc12,4.61 µM (active)
21,COc1ccccc1NC(=O)COC(=O)Cc1ccc(S(=O)(=O)N2CCCCC2)s1,inactive
22,Cn1c(=O)c2ccccc2n(CC(=O)Nc2ccc3c(c2)OCCO3)c1=O,9.2 µM (active)
23,COC(=O)c1ccc(Cn2c(SCC(=O)N(C)c3ccccc3)nc3ccccc32)cc1,23.1 µM (active)
24,Cc1cccc(OCC(=O)NCC(=O)N/N=C/c2ccc(N(C)C)cc2)c1,inactive
25,O=C(NCc1nnc(SCC(=O)N2CCCCCC2)o1)c1ccc(F)cc1,inactive
26,O=S(=O)(NCCNS(=O)(=O)c1ccccc1)c1ccccc1,inactive
27,Cc1ccccc1NC(=O)Cn1c(=O)n(CC2CCCO2)c(=O)c2ccccc21 (stereo not given),inactive

row,Compound,Potency
1,Cc1ccc(OCc2cc(C(=O)N(C)CCn3ccnc3C)no2)cc1C,inactive
2,COc1cccc(CN(C)C(=O)CC[C@H]2O[C@@H](n3cnc4c(NC(=O)c5ccccc5)ncnc43)[C@H](O)[C@@H]2O)c1,inactive
3,Cc1ccc(CNCc2ccc3c(c2)OCO3)c(C)c1,inactive
4,Cc1ccccc1CSCC(=O)NC(=O)NC(C)(C)C,inactive
5,N#CC(=C1CCCC1)c1nc(-c2ccc(Cl)cc2)cs1,inactive
6,Cc1ccc(CN2CCN(/N=C/c3ccco3)CC2)c(C)c1,inactive
7,CC1(C(=O)NCc2ccc3c(c2)OCO3)CCN1CCc1ccccc1 (stereo not given),inactive
8,CC(=O)Nc1ccc(S(=O)(=O)Nc2cccc(NC(=O)C(C)(C)C)c2)cc1,inactive
9,COc1ccccc1CCNC(=O)CSc1nnc2ccc(-c3cccnc3)nn12,inactive
10,O=C(OCc1ccccc1F)c1ccc2c(c1)OCCO2,inactive
11,Cc1nonc1NC(=O)c1oc2ccccc2c1C,inactive
12,CC(C)c1ccc(C(=O)NCCCc2ccccc2)cc1,inactive
13,O=S(=O)(Cc1cc(Sc2ccccc2)nc(-c2ccccc2)n1)c1ccccc1,23.1 µM (active)
14,COC(=O)C[C@@H]1C=C[C@@H](NS(=O)(=O)c2cccc(OC)c2)[C@@H](CO)O1,inactive
15,CCCc1cc(=O)n2[nH]c(SCc3ccccc3)nc2n1,inactive
16,Cc1nc2ccccc2c(C(=O)O)c1-c1ccccn1,inactive
17,Cc1ccc(S(=O)(=O)N2CCC(=O)N([C@H](COCc3ccccc3)Cc3ccccc3)CC2)cc1,18.4 µM (active)
18,COc1ccc(-c2cn3cccnc3n2)cc1,inactive
19,CC(=O)OC[C@H]1O[C@@H](O[C@H]2[C@H](O)[C@@H](OC(=O)c3ccccc3C(=O)O)[C@H](O)O[C@@H]2COC(C)=O)[C@H](O)[C@@H](OC(=O)c2ccccc2C(=O)O)[C@@H]1O,inactive
20,CN(CC(=O)Nc1ccc(F)c(F)c1F)C(=O)C1CC(=O)N(C2CCCC2)C1 (stereo not given),inactive
21,CCNC(=O)CCc1nc(-c2ccc(C)cc2)no1,inactive
22,CCOC(=O)c1sc2nc(C)nc(Nc3ccc(OC)c(OC)c3)c2c1C,inactive
23,O=C(O)COc1nsnc1N1CCOCC1,inactive
24,CCCCn1c(SCC(=O)N2CCOCC2)nc2c1c(=O)n(C)c(=O)n2C,inactive
